This passage reports Potency and cytotoxicity increase results from PubChem BioAssay (Tox21).

Records with an inconclusive call do not appear. A call without a number means that no potency is given here. A number with no mark means an inactive call. The source made the active and inactive calls. Calls follow the shape of the dose curve; as a rule, active = well fitted activation curve with a large enough effect in the repeat runs; inconclusive = weak or mixed curves; inactive = flat fitted curve, though single readings scatter.

This assay is described as follows: A CellTox Green Cytotoxicity Assay to monitor cytotoxicity in HepG2 cells - 32 hour (AID 1224883). Also: nearly all actives have a fitted effect of over 50% in size. As to conditions: CellTox Green fluorescence; series mostly up to 76.8 µM. The source says:
National Center for Advancing Translational Sciences [NCATS]
NIH Chemical Genomics Center [NCGC]
U.S. Environmental Protection Agency [EPA]
National Institutes of Environmental Health Sciences [NIEHS]
National Toxicology Program [NTP]
Cell-based models are critical for drug discovery. Determining the natural cytotoxic effects resulting from test compounds is an essential research activity. A CellTox Green Cytotoxicity Assay to monitor cytotoxicity in real time of continues cell culture during 40 hours of the compound treatment was used to screen Tox21 10K library compounds in HepG2 cells. CellTox Green Cytotoxicity Assay is a nonlytic, homogeneous, biofluorescent method to measure cytotoxicity in cell culture after experimental manipulation. The assay system uses a proprietary asymmetric cyanine dye that is excluded from viable cells but preferentially stains the dead cell's DNA. […] Viable cells produce no appreciable increases in fluorescence. Therefore, the fluorescence signal produced by the binding interaction with dead cell DNA is proportional to cytotoxicity.
The mixture of HepG2 cell suspension and reagents were dispensed at 600cells/6 ul/well in 1536-well tissue culture treated black solid bottom plates using a Multidrop dispenser. After the assay plates were incubated at a 37 C/5% CO2 incubator for 5 hours, 23 nL of compounds dissolved in DMSO, positive and negative controls was transferred to the assay plate by a pintool work station. The plates were incubated at 37 C for 40 hours. The fluorescence intensity were measured at 0h, 8h, 16h, 24h, 32h and 40h time points using ViewLux plate reader during compound treatment.
With `O=C1c2ccccc2C(=O)C1c1ccccc1`, the Potency result is “inactive”. As for `CCC(C)NC(N)=O` (stereo not given), the Potency result is “inactive”.

With `CC(C)(C)c1nnc(NS(=O)(=O)c2ccc(N)cc2)s1`, the Potency entry was “inactive”. As to `O=S(O)(O)=S`, the cytotoxicity increase is 0.202% [at 6.97 µM]. Consider `CC1(C)S[C@@H]2[C@H](N=CN3CCCCCC3)C(=O)N2[C@H]1C(=O)O`, for which the Potency result is “inactive”.

For `FC(F)(F)c1ccccc1-n1ccnc1`, the Potency result is “inactive”. In the case of `CCC(C)(CCC(C)C)C(=O)O` (stereo not given), the Potency result was “inactive”. Same read-out and setting: in the case of `Nc1cccc(O)c1` it was “inactive”; in that of `O=S(=O)(O)c1cc(O)c2ccc(Nc3ccccc3)cc2c1`, “inactive”. Consider `CN1CCN(CC(=O)N2c3ccccc3C(=O)Nc3cccnc32)CC1`, for which the cytotoxicity increase was -13% [at 6.97 µM]. As to `CCOC(=O)CC(=O)c1ccccc1`, the Potency result is “inactive”. Turning to `CC(C)C[C@H](NC(=O)CNC(=O)[C@H](Cc1ccc(O)cc1)NC(=O)[C@H](CO)NC(=O)[C@H](Cc1c[nH]c2ccccc12)NC(=O)[C@H](Cc1cnc[nH]1)NC(=O)[C@@H]1CCC(=O)N1)C(=O)N[C@@H](CCCN=C(N)N)C(=O)N1CCC[C@H]1C(=O)NCC(N)=O` (stereo in doubt), the Potency entry is “inactive”. The same measure, in the same setting: with `ClCCCl` the entry was “inactive”. With `CCCCNC1CC(C)(C)NC(C)(C)C1`, the Potency entry was “inactive”. As to `N[C@@H](CCC(=O)N[C@@H](CS)C(=O)NCC(=O)O)C(=O)O`, the cytotoxicity increase is -10.1% [at 15.8 µM].

As to `COC(=O)c1ccccc1C(=O)c1ccc(OCCN2CCCCC2)cc1`, the Potency entry was “inactive”. Take `COCCOCCOCCOCCO`: the Potency entry was “inactive”. On to `OCCC(F)(F)C(F)(F)C(F)(F)C(F)(F)C(F)(F)C(F)(F)C(F)(F)C(F)(F)F`, for which the Potency result was “inactive”. With `CNS(=O)(=O)CCc1ccc2[nH]cc(C3CCN(C)CC3)c2c1`, the Potency entry was “inactive”. For the molecule `CCCCCCCCCCCCCC`, the Potency result is “inactive”. On to `O=S(=O)(O)CCN1CCN(CCO)CC1`, for which the Potency entry was “inactive”. On to `Oc1cn2c(n1)Nc1ccc(Cl)c(Cl)c1C2`, for which the cytotoxicity increase is -1.99% [at 15.8 µM]. For `COC(=O)CCc1ccc(OCC(O)CNC(C)C)cc1` (stereo not given), the Potency result is “inactive”.

In the case of `O=C(O)C(=O)Cc1ccccc1`, the Potency result was “inactive”. Take `CC(C)NCC(O)COc1cccc2[nH]ccc12` (stereo not given): the Potency result was “inactive”.

For the molecule `CC[C@H](C)C(=O)O[C@H]1C[C@H](O)C=C2C=C[C@H](C)[C@H](CC[C@@H](O)C[C@@H](O)CC(=O)O)[C@H]21`, the Potency result was “inactive”. As for `CCCOC(OCCC)OCCC`, the Potency entry was “inactive”. On to `Cc1ccc2c(c1)OCC(=O)CO2`, for which the Potency entry was “inactive”. As for `O=C(O)c1ccc(Cl)cc1Cl`, the Potency entry is “inactive”. In the case of `NS(=O)(=O)c1cc2c(cc1Cl)CN(C1CCCCC1)C2=O`, the Potency result was “inactive”. On to `Cc1cccc(C)c1NC(=O)c1ccccc1C(=O)O`, for which the Potency entry was “inactive”. Same read-out and setting: with `CC(C)CCCCOC(=O)c1ccccc1C(=O)OCCCCC(C)C` the entry was “inactive”; with `O=C(OCc1ccccc1)C(=O)OCc1ccccc1`, “inactive”; with `CC(=O)NCCCCCC(=O)O`, “inactive”. Turning to `CCCN1C[C@H](CSC)C[C@@H]2c3cccc4[nH]cc(c34)C[C@H]21`, the Potency entry was “inactive”.

`O=C(CS(=O)Cc1ccco1)NC/C=C\COc1cc(CN2CCCCC2)ccn1` (stereo not given): the Potency result was “inactive”. On to `O=C1c2cccc3c2[C@H](CCC3)CN1[C@@H]1CN2CCC1CC2`, for which the Potency entry was “inactive”. Still for that read-out and setting: with `CCOc1cc(NC(C)=O)ccc1C(=O)OC` the entry was “inactive”; with `CC(C)CCCC(C)(C)O`, “inactive”; with `CC(C)C(=O)OCCc1ccccc1`, “inactive”.
